MITF TRPM1 inh – inhibitors of MITF-driven TRPM1 promoter in melanoma cells | SK-MEL-5 TRPM1 promoter luciferase, 24 h | inhibition, % at 12.5 µM | 0.83% of 330,000 active;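 active means mean inhibition across replicates of 60% or more, whatever share of single replicates reaches that level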
CHOP inh – blocks CHOP induction under ER stress; AID 2732; 3.8% of 220,000 active; CHO-K1 CHOP-promoter luciferase, tunicamycin-induced, 15-18 h; inhibition, % at 10 µM;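 active means compounds that reduced the stress-induced luciferase reporter signal by more than about 70% of percent inhibition, limit read from the data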;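 further: 0% = tunicamycin plus vehicle and 100% = wells without tunicamycin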
CF NFkB block – cystic fibrosis NF-kB activation inhibition; AID 588850; 0.86% of 360,000 active; KKLEB NF-kB-GFP reporter, PAF-induced, GFP fluorescence overnight; inhibition, % at 5 µM;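 active means at least 50% inhibition at 5 µM, scaled per plate between neutral and stimulator controls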;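 further: PAF is a Pseudomonas aeruginosa culture filtrate used as stimulus; plate controls were PAF-stimulated DMSO wells for no effect and unstimulated DMSO wells for full effect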
HIF-2a inh – HIF-2a inhibition. 786-0 RCC cells HIF-2a reporter, luciferase luminescence, overnight. inhibition, % at 18.8 µM. 0.72% of 360,000 active. AID 624352;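 active means inhibition of the luminescence signal of 40% or more relative to plate controls, in a single-dose primary screen at 18.75 µM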
KKLEB cytotox – reduces viability of KKLEB cystic fibrosis airway cells | KKLEB CF airway cells viability, ATPlite luminescence, overnight; stronger effect = lower value; cells stimulated with P. aeruginosa culture filtrate | activity change (cytotoxicity), % at 5 µM | 0.36% of 360,000 active | AID 602141;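 active means corrected activity change at or below -50% at 5 µM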
Peg3 prom inh – reduces Peg3 promoter-driven luciferase expression in HeLa; HeLa PEG-Prom luciferase reporter, luminescence, overnight; 1.7% of 360,000 active; inhibition, % at 20 µM;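 active means inhibition of at least 50% at 20 µM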
* = called active by the depositor; / = no result shown. Shown are actives, neighbours in structure and some others; about 4.3% of the full set was active somewhere.

SMILES | MITF TRPM1 inh | CHOP inh | CF NFkB block | HIF-2a inh | KKLEB cytotox | Peg3 prom inh
Cc1ccc(-c2cc(N)n3nc(-c4ccc(C)cc4)cc3n2)cc1 | -12.4 | 74.3* | -2.4 | -9.6 | 4.9 | 7.2
Cc1cccc(N2CCN(C(=O)C3CCCCC3)CC2)c1C | -4.6 | 96.0* | -0.8 | 7.7 | 0.2 | -5.6
COc1ccc(-n2c(C)nc3c(cnn3-c3ccc(Cl)cc3)c2=O)cc1 | 12.1 | 83.0* | 4.0 | -39.2 | -14.7 | -16.1
CCc1nc2c(OCC(=O)C(C)(C)C)cccn2c1N(C)C(=O)Nc1ccccc1OC | / | / | -4.4 | 9.1 | -6.8 | 11.0
O=C(Cn1nnc(-c2ccccc2NC(=O)c2ccco2)n1)Nc1ccccc1 | 13.3 | 85.3* | 15.8 | 17.0 | -8.9 | 12.1
Cc1cc(Nc2cccc(Cl)c2)nc(NCc2ccccc2)n1 | 10.1 | 106.0* | 10.8 | 17.5 | -17.0 | 37.5
O=C(Nc1nc(-c2ccccc2)cs1)c1ccc(N2CCOCC2)c([N+](=O)[O-])c1 | 80.4* | 78.7* | 8.4 | -14.6 | -17.2 | 66.7*
Cc1ccc(NC(=O)c2cc(S(=O)(=O)N3CCc4ccccc43)cn2C)cc1C | 9.5 | / | 36.0 | 25.1 | -20.2 | 52.0*
COC(=O)C(C(C)=O)C1=C/C(=N\S(=O)(=O)c2ccc(C)cc2)c2ccccc2C1=O (configuration not stated) | 16.6 | 27.8 | 3.7 | 5.3 | 5.9 | 19.8
Cc1cccc(C(=O)NC(=S)NNC(=O)c2ccccc2Cl)c1 | 1.4 | 85.7* | -5.0 | 7.2 | 6.2 | -3.4
Cc1ccc(Cn2ccc(NC(=O)CCSc3nc(-c4ccco4)cc(C(F)(F)F)n3)n2)cc1 | 10.5 | 89.5* | 4.0 | 6.5 | -4.4 | 31.2
COC(=O)c1ccc2nc(-c3ccc(S(C)(=O)=O)cc3)cn2c1 | -37.6 | -30.9 | 2.6 | -142.8 | -3.7 | -160.5
Cc1ccc(N2C(=O)/C(=C/c3cccnc3)SC2=S)cc1 | 15.5 | 75.5* | 13.1 | -3.0 | -2.3 | -24.7
Cc1ccc(C)c(OCC(O)CN2CCN(CCN3C(=O)c4cccc5cccc(c45)C3=O)CC2)c1 (configuration not stated) | -6.7 | 42.4 | -28.7 | -9.3 | -23.0 | 88.6*
CC(=O)Nc1ccc(S(=O)(=O)N2CCN(S(=O)(=O)N3CCC(C)CC3)CC2)cc1 | 2.0 | / | 6.4 | 4.6 | -0.7 | 20.6
O=C(Nc1ccccc1Cl)C1CCCN(S(=O)(=O)c2cccc3cccnc23)C1 (configuration not stated) | 2.1 | / | -8.8 | 21.1 | 11.7 | 1.3
O=C(Nc1ccc(F)c(Cl)c1)C1CC(=O)n2c(nc3ccccc32)N1 (configuration not stated) | 1.9 | 75.7* | 15.2 | 17.4 | -6.9 | 0.4
COc1ccc2nc(C(F)(F)C(F)(F)F)c(C#N)c(N)c2c1 | -13.9 | 81.2* | -20.3 | 9.2 | 14.2 | 31.3
O=C1CCCc2c1ccc1ccccc21 | -21.1 | / | 27.0 | -27.1 | -11.1 | -22.0
CSCCC(NS(=O)(=O)c1ccc(Cl)cc1)C(=O)OCc1c(Cl)cccc1Cl (configuration not stated) | 10.7 | 85.9* | 10.9 | 11.5 | -6.7 | 34.4
COc1ccc2nc(C)cc(N/N=C/c3cccc(OC)c3O)c2c1 | 81.6* | / | -84.8 | 16.8 | -2.3 | 110.6*
COc1cc(/C=C2\C(=O)ON=C2c2ccccc2)cc(Cl)c1O | 21.5 | 34.1 | 21.0 | 25.1 | -11.9 | 35.5
C/C(=N\NC(=S)Nc1cccc(C)c1)c1ccccc1 | -32.5 | -16.0 | 8.1 | -190.4 | -7.5 | -175.7
C[C@H](NC(=O)c1ncn2c1C(=O)N(C)CC2)C(=O)OC(C)(C)C | / | / | 13.1 | 3.9 | -12.9 | -1.7
COC(=O)c1cc(=O)n(CCc2ccc(OC)cc2)c(=Nc2ccc(F)c(Cl)c2)s1 | 10.7 | -33.9 | 0.2 | 14.9 | 0.4 | 82.5*
SMILES | MITF TRPM1 inh | CHOP inh | CF NFkB block | HIF-2a inh | KKLEB cytotox | Peg3 prom inh
CC(C)[n+]1ccn(C2=C([O-])c3ccccc3C(=O)/C2=N\S(=O)(=O)c2ccccc2)c1 | 54.9 | 6.2 | -0.8 | -16.6 | -1.8 | 1.2
c1ccc(CN2CCC(Nc3nc(-c4cccs4)nc4ccccc34)CC2)cc1 | 24.7 | 74.9* | 4.7 | 22.1 | -18.1 | 74.8*
COc1ccc(S(=O)(=O)N2CCN(CCCOc3ccc(F)cc3)CC2)cc1OC | 10.5 | / | -5.8 | 21.4 | 10.0 | 25.3
C=CC(=O)Nc1cccc(Nc2nc(N[C@H]3CC[C@H](N(C)C)CC3)nc3c2ncn3C(C)C)c1 | 90.0* | / | 84.6* | 71.5* | -70.0* | 101.7*
NC(=O)c1cccc(-c2cnc(N)c(C(=O)c3cccnc3)n2)c1 | 61.3* | / | 51.5* | 37.6 | 5.5 | 62.2*
Cc1ccc2[nH]c(C(=O)N3CCN(C(c4ccccc4)c4ccccc4)CC3)cc2c1 | -6.9 | / | -13.7 | 3.8 | 15.3 | 28.1
CCCCCCCCNS(=O)(=O)CCNCc1ccc(OC)cc1 | -3.1 | / | 11.0 | 13.0 | -18.6 | 61.1*
CC(=O)OC[C@]12CC[C@H]3[C@@](C)(CC[C@H]4C(C)(C)CCC[C@]34C)[C@@H]1CC(C1=CC(=O)OC1O)O2 (some centres not stated) | / | / | 92.2* | 88.9* | -80.9* | 105.3*
CCOC(=O)[C@]12CCCC=C1N(Cc1cccc3ccccc13)C(=O)[C@H](CC(=O)N1CCSCC1)C2 | / | / | / | 4.9 | / | /
CC(=O)Nc1ccc(NC(=O)c2cc(-c3cc(C)cc(C)c3O)n[nH]2)cc1 | -28.9 | / | 0.2 | -109.9 | -1.3 | -86.2
Cc1cn([C@H]2C[C@H](O)[C@@H](CCC(=O)NCCc3cnc[nH]3)O2)c(=O)[nH]c1=O | -4.2 | / | -8.5 | 2.7 | 1.8 | 6.3
CCNC(=O)c1cc2c(=O)n3cccc(C)c3nc2n(CCc2ccccc2)c1=N | -8.7 | -7.2 | -61.3 | 14.5 | -8.7 | 8.0
CCN=C1NN=C(c2cc(C)n(CCc3ccccc3)c2C)CS1 | -9.3 | 15.5 | 3.8 | -14.3 | -15.3 | -32.1
Cc1c(O)cnc2nn(-c3ccccc3)c(=N)n12 | / | / | -35.6 | -12.5 | -20.8 | -5.2
COc1c(Cl)cnn(-c2ccc(C)cc2)c1=O | -6.9 | -53.0 | -15.0 | -25.9 | 2.3 | -18.8
CCN(CC)C(=O)Cn1cc(SCC(=O)NC2CCCCC2)c2ccccc21 | / | / | 6.4 | 3.8 | 3.8 | 0.4
COc1ccc(NC(=O)CCC(=O)N2CCCC2)c([N+](=O)[O-])c1 | -9.8 | / | -17.6 | -7.6 | 16.2 | -3.4
CCc1ccc(OCC(O)CN2CCC(CN3C(=O)c4cccc5cccc(c45)C3=O)CC2)cc1 (configuration not stated) | 57.2 | 93.7* | 22.7 | 27.1 | -28.5 | 108.6*
CCOc1cc(Br)cc(/C=N/NC(=O)c2cccnc2)c1O | 48.9 | / | 1.6 | -6.9 | -1.4 | 62.0*
CCOC(=O)Cc1csc(NC(=O)CSc2nnnn2-c2ccc(C)c(C)c2)n1 | 6.0 | 24.1 | -9.3 | 8.0 | 10.1 | -4.0
COc1ccccc1NC(=S)N1CCC(C(=O)c2ccc(F)cc2)CC1 | 9.2 | 12.1 | 0.0 | 11.7 | -6.7 | 22.1
